Records with an inconclusive call do not appear. Calls of active or inactive are those of the source. Unless noted, calls come from the whole dose curve; as a rule, active = well fitted curve in the direction sought with a large enough effect in the repeat runs; inconclusive = weak or mixed curves; inactive = no such curve, though single readings can be large; an effect the other way counts as inactive or inconclusive.
Experiments:
[1] = qHTS assay to identify small molecule antagonists of the thyroid receptor (TR) signaling pathway - cell viability counter screen (AID 743064); note: nearly all actives have a fitted effect of over 50% in size
Method in brief: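 CellTiter-Fluor readout, 30 min at 37 °C/5% CO2, following 23.5 h incubation of GH3.TRE-Luc cells with test compound and 1 nM T3 (final).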

[2] = qHTS assay to identify small molecule antagonists of the thyroid receptor (TR) signaling pathway (AID 743065); note: series mostly up to about 70 µM; nearly all actives have a fitted effect of over 55% in size
Method in brief: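 GH3.TRE-Luc rat pituitary cells (two TREs driving luciferase) were dosed with compound, then stimulated with 1 nM T3 (final) for 23.5 h at 37 C. ONE-Glo luminescence was the read-out, with CellTiter-Fluor fluorescence as the cytotoxicity counter-screen.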

[3] = tested on: thyroid hormone receptor (rat, GH3 cells); test: qHTS assay to identify small molecule agonists of the thyroid receptor (TR) signaling pathway (AID 743066; calls by dose curve)
[4] = qHTS assay to identify small molecule antagonists of the estrogen receptor alpha (ER-alpha) signaling pathway - cell viability counter screen (AID 743074; calls by dose curve;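 note: HEK293 cells carrying ER-alpha-UAS-bla reporter stimulated with 17beta-estradiol; nearly all actives have a fitted effect of over 45% in size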)
[5] = qHTS assay to identify small molecule antagonists of the estrogen receptor alpha (ER-alpha) signaling pathway using the BG1 cell line - cell viability counter screen (AID 743081);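 note: compound given together with 17beta-estradiol as the ER stimulus; series mostly up to about 70 µM; nearly all actives have a fitted effect of over 45% in size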
Aromatase (Homo sapiens) = Aromatase (Homo sapiens) (UniProt P11511); test: qHTS assay to identify aromatase inhibitors (AID 743083); note: series mostly up to about 70 µM; nearly all actives have a fitted effect of over 55% in size
Chain of Aromatase (Homo sapiens) (P11511 whole entry, looked up): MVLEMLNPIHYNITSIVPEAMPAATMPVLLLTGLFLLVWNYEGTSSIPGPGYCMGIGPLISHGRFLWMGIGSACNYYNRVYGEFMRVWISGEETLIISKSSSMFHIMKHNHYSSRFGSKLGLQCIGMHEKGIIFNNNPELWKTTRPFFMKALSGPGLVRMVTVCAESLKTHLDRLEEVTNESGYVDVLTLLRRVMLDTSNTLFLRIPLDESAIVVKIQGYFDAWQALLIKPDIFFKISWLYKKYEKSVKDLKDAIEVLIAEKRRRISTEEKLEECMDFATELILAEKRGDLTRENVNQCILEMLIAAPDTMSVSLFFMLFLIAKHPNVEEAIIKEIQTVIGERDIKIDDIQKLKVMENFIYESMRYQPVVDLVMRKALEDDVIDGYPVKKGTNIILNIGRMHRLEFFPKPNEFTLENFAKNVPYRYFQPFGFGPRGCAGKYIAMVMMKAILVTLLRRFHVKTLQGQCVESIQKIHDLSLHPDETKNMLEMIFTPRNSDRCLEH

[6] = target: Estrogen receptor (Homo sapiens) (UniProt P03372); test: qHTS assay to identify small molecule antagonists of the estrogen receptor alpha (ER-alpha) signaling pathway (AID 743069; active = well fitted curve in the direction sought with a large enough effect in the signal ratio in the repeat runs, not every such curve was filed as active; the % refers to the signal ratio)
Chain of Estrogen receptor (Homo sapiens) (P03372 whole entry, looked up): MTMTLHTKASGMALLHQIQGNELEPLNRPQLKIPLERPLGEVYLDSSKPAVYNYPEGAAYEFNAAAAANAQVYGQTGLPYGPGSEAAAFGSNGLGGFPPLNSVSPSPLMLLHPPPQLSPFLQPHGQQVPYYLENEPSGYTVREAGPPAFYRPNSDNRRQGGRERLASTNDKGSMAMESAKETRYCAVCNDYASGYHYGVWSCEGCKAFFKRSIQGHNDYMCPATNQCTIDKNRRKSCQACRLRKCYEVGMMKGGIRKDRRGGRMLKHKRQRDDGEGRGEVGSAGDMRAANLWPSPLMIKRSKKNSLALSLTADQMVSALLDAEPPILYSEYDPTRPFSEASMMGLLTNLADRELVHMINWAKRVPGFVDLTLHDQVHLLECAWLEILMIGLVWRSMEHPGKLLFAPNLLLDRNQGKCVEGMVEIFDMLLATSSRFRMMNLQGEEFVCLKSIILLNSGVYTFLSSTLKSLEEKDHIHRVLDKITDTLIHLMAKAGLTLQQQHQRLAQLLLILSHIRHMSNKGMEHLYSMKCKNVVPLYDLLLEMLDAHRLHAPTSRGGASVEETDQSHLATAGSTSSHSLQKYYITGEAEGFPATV
Method in brief: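 HEK293 ER-alpha-UAS-bla GripTite cells, held overnight in 2% charcoal-stripped FBS, 5,000 cells/well, preincubated 4 h, then compound plus 17beta-estradiol for 18 h at 37C. Beta-lactamase read by LiveBLAzer B/G FRET substrate, 2 h at room temperature.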

[7] = target: Estrogen receptor (Homo sapiens) (UniProt P03372); test: qHTS assay to identify small molecule agonists of the estrogen receptor alpha (ER-alpha) signaling pathway (AID 743075; calls by dose curve)
[8] = target: Estrogen receptor (Homo sapiens) (UniProt P03372); test: qHTS assay to identify small molecule agonists of the estrogen receptor alpha (ER-alpha) signaling pathway using the BG1 cell line (AID 743079); note: nearly all actives have a fitted effect of over 20% in size
[9] = qHTS assay to identify small molecule antagonists of the estrogen receptor alpha (ER-alpha) signaling pathway using the BG1 cell line (AID 743080; calls by dose curve;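 note: BG1 cells stimulated with 17beta-estradiol alongside compound; series mostly up to about 70 µM; nearly all actives have a fitted effect of over 25% in size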)
Method in brief: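 BG1Luc4E2, endogenous ER-alpha, 4xERE-luc; 5 d charcoal-stripped FBS, phenol red free; 24 h plating; cpd + 17beta-estradiol 21.5 h, 37 C/5% CO2; CellTiter-Fluor viability 30 min, then ONE-Glo luciferase 30 min RT.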
% is set by controls: 0 for no effect and ±100 for the full control effect.

c1ccc2c(c1)ccc1c3ccccc3ccc21
inactive: Potency [1] | Potency [2] | outcome [3] | outcome [4] | outcome [5] | Potency (Aromatase (Homo sapiens))

Cc1ccsc1/C=C/C1=NCCCN1C
inactive: Potency [1] | outcome [3] | outcome [6] | outcome [4] | outcome [7] | Potency [8] | Potency [9] | outcome [5] | Potency (Aromatase (Homo sapiens))

CCCCCCN
inactive: Potency [1] | outcome [3] | outcome [6] | outcome [4] | outcome [7] | Potency [8] | Potency [9] | outcome [5] | Potency (Aromatase (Homo sapiens))

C=CCCCCCCCCCCCC
inactive: Potency [1] | Potency [2] | outcome [3] | outcome [5] | Potency (Aromatase (Homo sapiens))

C=COCCOCCOCCOC=C
inactive: Potency [1] | Potency [2] | outcome [3] | outcome [4] | outcome [5] | Potency (Aromatase (Homo sapiens))

Brc1ccc(-c2ccccc2)cc1
inactive: Potency [1] | Potency [2] | outcome [3] | outcome [5]

COc1nccnc1NS(=O)(=O)c1ccc(N)cc1
inactive: Potency [1] | Potency [2] | outcome [3] | outcome [5] | Potency (Aromatase (Homo sapiens))

CCOc1cc(NC(C)=O)ccc1C(=O)OC
inactive: Potency [1] | outcome [3] | outcome [6] | outcome [4] | outcome [7] | Potency [8] | Potency [9] | outcome [5] | Potency (Aromatase (Homo sapiens))

Cc1cc(NC(=O)C2=C(O)c3ccccc3S(=O)(=O)N2C)no1
inactive: Potency [1] | Potency [2] | outcome [3] | outcome [5] | Potency (Aromatase (Homo sapiens))

CCC(CC)CO
inactive: Potency [1] | outcome [3] | outcome [6] | outcome [4] | outcome [7] | Potency [8] | Potency [9] | outcome [5] | Potency (Aromatase (Homo sapiens))

O=C(O)Cc1ccc(Cl)cc1Cl
inactive: Potency [1] | outcome [3] | outcome [6] | outcome [4] | outcome [7] | Potency [8] | Potency [9] | outcome [5] | Potency (Aromatase (Homo sapiens))

NCCN1CCOCC1
inactive: Potency [1] | Potency [2] | outcome [3] | outcome [5] | Potency (Aromatase (Homo sapiens))

N#Cc1ccc(C(=O)O)cc1
inactive: Potency [1] | Potency [2] | outcome [3] | outcome [4] | outcome [5] | Potency (Aromatase (Homo sapiens))

C[Si](C)=O
inactive: activity change, negative = cytotoxic [1] -4.47% [at 8.44 µM] | activity, negative = inhibition [2] 0.0327% [at 8.44 µM] | activation [3] 0.231% [at 8.08 µM] | activity, negative = cytotoxicity [4] 5.35% [at 6.72 µM] | activity change, negative = cytotoxicity [5] -7.83% [at 8.47 µM] | activity, negative = inhibition (Aromatase (Homo sapiens)) 11% [at 8.47 µM]

C=Cc1ccccn1
inactive: Potency [1] | Potency [2] | outcome [3] | outcome [5] | Potency (Aromatase (Homo sapiens))

Source: PubChem BioAssay (Tox21)
